# Experimental data reported in the supplement of paper PMC11417369.
# In all, about 25,000 sequences were measured (“ln(normalized median fluorescence intensity)”: median about 7.1, highest 2% from about 10 on). Shown is part of a subset that was picked to be rich in the highest values.
# Test system: PfSIP2 AP2 domain 1 (GST-tagged)
# Assay: gcPBM binding intensity (ln(normalized median fluorescence intensity)); higher = stronger DNA binding
# Outline: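 Binding of GST-tagged P. falciparum DNA-binding domains, expressed in E. coli and used at about 25 μg on average, was carried out for 1 h in 1× PBS containing 1% milk, 0.2 mg/ml BSA, 0.5% salmon testes DNA and 0.03% Triton X-100. The target was an Agilent 4 × 180k array of primer-extended double-stranded 36-bp intergenic genomic probes plus negative controls, read with Alexa488 anti-GST antibody at 488 nm. Binding intensity is the highest Masliner-normalised natural-log median intensity across replicate spots of either probe orientation.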
row,Sequence,gcPBM binding intensity (ln)
1,AGTATAAATAAATCATAAACATATATATATATATAT [GTGCAC_negctrl_site356],9.25
2,CTATTAAAAAAATTATGTACACAACGTCTCTATATA [XGTACX_site4813],7.01
3,CAATTATTGTAATGCATGCACTGAATATAAAAAGAA,9.18
4,AATTTTTTTTTTTTTTTTTTTTATATATGTGTGTGT [XGTACX_negctrl_site129],7.29
5,TTCATATTATAGTGCACACAAAAATATATATATGGT [CACACA_site2855],10.7
6,TTATACAGGACAATAGTGCACATAAATATATGTATA,10.6
7,ACGAAAAGATATATATGTACATATATTAAAAAAAAA [XGTACX_site1517],7.01
8,ATATATAAATATAGCATACACACAAAAAAATAAAAT [CACACA_site2332],7.11
9,AAAAAAAAAAAAAGTGCACACGATTTAAGGCCTATA [CACACA_site2823],10.9
10,ATGTTTGAGCCTAAGGTGCATATAAAAATATATGTG [GTGCAC_site9690],10.7
11,TTATTTTTATATTTCACACACATATACTTTTACATA [CACACA_site4097],7.28
12,ATTAAAAAATCCATAGTGCACTACGATAGGTTCCGA [GTGCAC_site9463],10.5
13,TATAAGGCAATAATAGTGCACTAAGATATATAATGA,10.6
14,TGTCGGCTTAGATTAGTGCACTGAAAAATGAAGTAT [GTGCAC_site9919],10.5
15,TAATATGAAATGTGTACACACGCACCCACAAAAAAA [CACACA_site8949],10.7
16,AATCCTTCATATGTAGTGCATATTAACAAAATAAAA [GTGCAC_site9500],8.78
17,AAAATTTATAGTATGGTGCATAAAAATATATATATA,10.3
18,ATAAAATTATTATATACATGCAAAATTAATATATTG [TGCATGCA_site507],6.84
19,TTTTTCATTTAGCTTTTACACACTATATATTATTGA [CACACA_site7888],7.16
20,CTTTCGGTTGGAGAGGTGCGCTTCTCCTTTATAATA,11

row,Sequence,gcPBM binding intensity (ln)
1,TGTTTATTTTTTTTATGTACTTATTTTTTATTGCAT [XGTACX_site719],7.61
2,AAGATAAATTATTATAAATCAATTGTGCCAACAATA [CACACA_negctrl_site144],6.69
3,AATGTGTACGCACGCACACACAAAAAAATATATATA [CACACA_site2913],7.24
4,ATTATATAATAATGCATGCACCTTATTTTCATTTCA [GTGCAC_site9922],10.7
5,TCCTATGATGATGATAGTACATATGAGTTCAAAAAA [XGTACX_site273],6.81
6,ATATATATTGTACTAGTGCATATATATACATATATT,8.43
7,TTAATGTTTGAAAGAGTGCACATAACAAAAAAAAAA [GTGCAC_site9623],11.1
8,ATACGATTGCAGTCAAAAAGGAAAATATAAAAAAAG [XGTACX_negctrl_site124],7.29
9,ACATATAATAAAATAGTGCATTGTTAGTTTTATATA,9.85
10,TTATAAATATAATTTTGTACATATATATATATATAC [XGTACX_site5064],7.39
11,TGCTTTTCTTTTTGCACACTTATGCATATATATATA [CACACA_site2583],9.5
12,TTCATATTCGATAAAGTGCATTAATTTTATTTATCA,8.36
13,AAATATAAACTCAGCACACAAACATATATATGTCAT [CACACA_site4004],6.91
14,ATTTATATATATGTATGTACGTATGTGTGTATATGT [XGTACX_site7587],7.73
15,TAAATGTTTCTCAAAAGTACACATGTGATATTTCTT [XGTACX_site2065],6.84
16,TAAAATAATTTATGCATACACACATATATATATATA [CACACA_site4021],9.23
17,AAAAAAAAATACATATGTACTTATGTATAATGTTGT [XGTACX_site8104],7.14
18,CATTTATATAAAGAATGTACACACAGAAATGCACAC [XGTACX_site4718],8.37
19,CTATAATAATAAAGTGAACACACACCGATAATATAT [CACACA_site9377],7.02
20,GCAAATCATGCTATGGTGCATATGTAAGATGAGCAT,10.6

row,Sequence,gcPBM binding intensity (ln)
1,TAAATATAAAAATGCACACACACAAAAAAAAAAAAA [CACACA_site895],7.44
2,TACTATATCGATACCAGTACAGATTTATAAATAATA [XGTACX_site7491],6.94
3,GTATGAAAAAAAATATGTACACATATATATTTGGTA [XGTACX_site6309],7.07
4,TTTTACGTGAGTAATACACACATATAAGTTTATATA [CACACA_site4120],6.74
5,TTTTATATTTTAAGAGTGCATTTTATATCTTTTTCT,8.74
6,TTAGCAGGACGTTTGGTGCACGTACTGTTTTTCTTT [GTGCAC_site9856],10.3
7,AAATTAAAGATAAAAGTGCAAAATTATAAATTTATT,7.97
8,TCATTTTATTATTCTACACACTTATCTATAATTATA [CACACA_site34],7.2
9,TTTTTGTATCCTTTTAATATTAAATAAAAGGAATGT [CACACA_negctrl_site1468],7.02
10,TAAAAGATAAAATATGCATGTGTAATTTTTTTTTTT [TGCATGCA_site955],6.79
11,CATATAAAAAATATGGTGCAGTTTTTTTTTTTTTTT,10.4
12,AAAAAAAAAATTTTCGTGCACATAAGAAAATTTAAA [GTGCAC_site9788],9.36
13,GGTATATATTCTATCACACATATTTCCATGAAAATA [CACACA_site4728],7.29
14,ATGGTGCAACATTATGCACACCGTTAAATAACTAAT [CACACA_site9280],11.8
15,CATAAATAAGCTTTAGTGCATTATATTTAAATTTTT,7.29
16,ATTATTTTTCTATGTGTGCACGTGTGGAATGTGTCT [GTGCAC_site9507],10.3
17,GACATATAAATATACACACATACGTAAGTATATTAA [CACACA_site1790],6.91
18,AAAGGTTCACATTATATAGTTATGTAATATATATGT [CACACA_negctrl_site542],6.84
19,TACAAATATATATGCACACACATATCTGTATATGTG [CACACA_site5663],7.66
20,TATTTATTTATGTGTTGTACAAATAAATAGAGGTAT [XGTACX_site6408],7.35
